The campaign covered roughly 400,000 compounds. About 2,100 (0.53%) were called active. Roughly 14% stayed inconclusive and do not appear here. No rule for the calls is given here. The sample as a whole holds a higher share of actives than the screen did.
What follows are molecules tested against Ataxin-2 (Homo sapiens) (UniProt Q99700) (assay: qHTS for Inhibitors of ATXN expression.).
Format: functional

Chain of Ataxin-2 (Homo sapiens) (Q99700 whole entry): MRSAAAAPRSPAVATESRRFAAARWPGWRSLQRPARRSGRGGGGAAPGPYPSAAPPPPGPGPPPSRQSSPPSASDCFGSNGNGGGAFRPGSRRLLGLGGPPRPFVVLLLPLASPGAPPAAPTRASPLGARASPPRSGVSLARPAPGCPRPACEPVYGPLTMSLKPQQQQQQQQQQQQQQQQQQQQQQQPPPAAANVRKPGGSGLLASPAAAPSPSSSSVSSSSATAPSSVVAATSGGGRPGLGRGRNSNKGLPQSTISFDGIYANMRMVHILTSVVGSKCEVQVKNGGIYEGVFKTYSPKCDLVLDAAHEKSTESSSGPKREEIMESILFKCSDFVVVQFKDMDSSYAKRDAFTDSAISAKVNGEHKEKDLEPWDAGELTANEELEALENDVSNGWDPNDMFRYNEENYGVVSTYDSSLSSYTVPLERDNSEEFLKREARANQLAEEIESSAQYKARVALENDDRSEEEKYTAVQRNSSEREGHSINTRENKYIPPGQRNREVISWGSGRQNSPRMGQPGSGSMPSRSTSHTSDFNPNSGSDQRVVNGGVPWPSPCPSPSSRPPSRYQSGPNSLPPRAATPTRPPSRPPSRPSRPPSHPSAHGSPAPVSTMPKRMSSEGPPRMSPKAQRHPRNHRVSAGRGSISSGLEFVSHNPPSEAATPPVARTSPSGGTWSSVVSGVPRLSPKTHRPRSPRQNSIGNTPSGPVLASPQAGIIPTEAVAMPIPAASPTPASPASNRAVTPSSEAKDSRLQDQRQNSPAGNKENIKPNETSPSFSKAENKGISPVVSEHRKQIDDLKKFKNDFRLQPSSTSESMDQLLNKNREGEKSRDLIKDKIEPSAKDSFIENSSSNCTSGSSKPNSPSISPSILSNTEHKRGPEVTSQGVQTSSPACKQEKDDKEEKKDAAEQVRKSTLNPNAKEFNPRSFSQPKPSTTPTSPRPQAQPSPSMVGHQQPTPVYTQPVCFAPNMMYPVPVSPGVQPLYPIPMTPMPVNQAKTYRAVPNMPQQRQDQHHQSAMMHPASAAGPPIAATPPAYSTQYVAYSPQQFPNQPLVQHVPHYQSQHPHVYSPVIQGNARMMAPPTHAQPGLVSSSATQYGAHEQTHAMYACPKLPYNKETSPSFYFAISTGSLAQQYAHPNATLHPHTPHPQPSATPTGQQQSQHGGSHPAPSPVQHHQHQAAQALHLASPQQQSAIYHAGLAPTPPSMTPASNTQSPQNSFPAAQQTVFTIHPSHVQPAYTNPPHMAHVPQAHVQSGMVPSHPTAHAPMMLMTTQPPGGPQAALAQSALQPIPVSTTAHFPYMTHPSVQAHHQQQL

SMILES | Potency
OC1=C2C(=Nc3ccccc3SC2c2ccc(C(F)(F)F)cc2)c2ccccc21 (configuration not stated) | 31.6 µM (active)
CCc1cc(=O)oc2c(CN3CCN(C)CC3)c(O)c(Cl)cc12 | inactive
Cc1ccccc1N1CCN(Cc2nc(Cc3ccccc3)no2)CC1 | inactive
CCCc1cc(C(=O)Cc2nc3ccccc3s2)c(O)cc1O | inactive
CC(C)=CCC/C(C)=C/CNC(=O)CC1C[C@H](C(=O)N2CCOCC2)[C@@]2(C)c3[nH]c4ccccc4c3CCN2C1=O (some centres not stated) | 31.6 µM (active)
O=C(CC1CCCCC1)NCc1nc(-c2ccccc2)no1 | inactive
CC(C)Cc1nc2sc3c(SCC(N)=O)ncnc3c2c2c1CCC2 | inactive
COc1ccc(OC)c(C(=O)/C=C/c2cccnc2)c1 | 39.8 µM (active)
Cc1c(C)c2cc(Cl)c(O)c(CN3CCCC(C)C3)c2oc1=O (configuration not stated) | inactive
Cc1c(C)c2cc(Cl)c(O)c(CN3CCN(C)CC3)c2oc1=O | inactive
COc1ccccc1-c1sc2ccccc2c1C#Cc1ccc(N(C)C)cc1 | inactive
Cc1nc2ccccc2c2oc(C(=O)NCC3COc4ccccc4O3)cc12 (configuration not stated) | 35.5 µM (active)
C[C@H](CO)N1C[C@H](C)[C@@H](CN(C)S(=O)(=O)c2ccc(F)cc2)Oc2c(NC(=O)Nc3ccc(C(F)(F)F)cc3)cccc2C1=O | 35.5 µM (active)
CC(C)c1ccc(CNc2nc(NCC3CC3)nc3ccsc23)cc1 | 28.2 µM (active)
CC1=CC(c2ccccc2)n2nc(NC(=O)CCCC(=O)O)nc2N1 (configuration not stated) | inactive
CN1CCN(c2nc3ccccn3c(=O)c2C=C(C#N)C#N)CC1 | inactive
CC1(C)CC(N/C=C2/C(=O)N(Cc3ccc4c(c3)OCO4)C(=O)c3ccccc32)CC(C)(C)N1 | 21.2 µM (active)
COCCSc1ccccc1C(=O)N1CCc2ccccc21 | inactive
CCOc1ccc(CCN2C(=O)C(=O)N([C@@H](CC(C)C)CN3CCC[C@@H]3CN3C(=O)C(=O)NC[C@@H]3CC(C)C)C[C@@H]2Cc2ccccc2)cc1 | 12.6 µM (active)
O=C1C(=O)c2c(C(=O)c3ccccc3)coc2-c2ccccc21 | 35.5 µM (active)
COc1ccc(-c2cc(=O)oc3c4c(ccc23)OCN(Cc2cccc(OC)c2)C4)cc1 | inactive
COc1cccc(Cn2c(=O)c3ccccc3n3nc(C)cc23)c1 | inactive
O=C1CS/C(=N/N=C/c2ccccc2)N1Cc1ccco1 | inactive
CC(C)=CCC/C(C)=C/CNC(=O)C[C@H]1C[C@H](C(=O)N(C(C)C)C(C)C)[C@@]2(C)c3[nH]c4cc(CCC(=O)N(C)C)ccc4c3CCN2C1=O | 20 µM (active)
COc1ccccc1N1C(=O)C2C(C(=O)c3ccccc3)=NN(c3ccccc3)C2C1=O (configuration not stated) | inactive
COc1ccc(CC(=O)Nc2ccc(S(=O)(=O)N3CCN(C)CC3)cc2)cc1 | inactive

SMILES | Potency
CSc1ccc(CN(C)Cc2nc(O)c3ccccc3n2)cc1 | inactive
O=C(c1ccc(F)cc1)C1CCN(C(=O)c2ccccc2F)CC1 | inactive
Cc1ccc(-n2nc(C)c3c(C(=O)OCC(=O)N(C)C4CCS(=O)(=O)C4)cc(-c4ccccc4)nc32)cc1 (configuration not stated) | inactive
O=C(Cc1ccc(NC2=NC3CS(=O)(=O)CC3S2)cc1)N1CCN(c2ccc(F)cc2)CC1 (configuration not stated) | inactive
COc1ccccc1C=CC(=O)C=Cc1ccccc1OC | 16.8 µM (active)
COc1ccccc1C(CNC(=O)C1COc2ccccc2O1)N1CCCC1 (configuration not stated) | inactive
Cc1cc(F)ccc1S(=O)(=O)Nc1ccccc1C(=O)Nc1ccccc1-c1nc2ccccc2[nH]1 | 39.8 µM (active)
Cc1ccc(S(=O)(=O)c2cc3c(=O)n4ccccc4nc3n(Cc3ccco3)c2=N)cc1 | inactive
COc1ccc(CN(C)Cc2c(O)ccc3cc(Br)ccc23)cc1OC | inactive
COc1ccc(-c2c(C)c3ccc(O)cc3oc2=O)cc1 | inactive
COC(=O)c1scc(C)c1S(=O)(=O)Nc1ccc(C)cc1 | inactive
CCOC(=O)CC1c2nc3ccccc3cc2CN1C(=O)OCC (configuration not stated) | inactive
Cc1ccc(-c2nc3ccc(C)cn3c2Cc2ccsc2)cc1 | 22.4 µM (active)
CCOC(=O)c1cc(C(=O)OCC)c2ccccn2c1=O | inactive
C=CCC(Nc1ccccc1)C12C=CC(O1)C(C(=O)OC)=C2C(=O)OC (configuration not stated) | 39.8 µM (active)
COc1ccc(C(=O)N/N=C/c2cc3ccccc3nc2O)cc1 | inactive
Cc1ccc(S(=O)(=O)C(C#N)c2nc3ccccc3nc2N2CC(C)OC(C)C2)cc1C (configuration not stated) | inactive
O=C(Nc1ccc(S(=O)(=O)Nc2ccccn2)cc1)c1cccc(Cl)c1 | inactive
O=C(CCCCn1c(=O)[nH]c2ccsc2c1=O)NCc1ccc2c(c1)OCO2 | inactive
COc1ccccc1NC(=O)c1sc2nc(C)cc(C)c2c1N | inactive
COc1ccc(NC(=O)Cc2nnc(SCC(=O)NC3=NCCS3)n2C)cc1 | inactive
COc1ccc2sc(-c3ccc(N(C)C)cc3)c(C#Cc3cncn3C)c2c1 | inactive
COC(=O)c1ccsc1NC(=O)c1cccc(OC)c1 | inactive
O=C(c1cccs1)N1CCC(c2nc(O)c3nnn(Cc4c(Cl)cccc4Cl)c3n2)CC1 | inactive
Cc1c(-c2ccc(Cl)cc2)c(=O)oc2c(CN3CCN(CCO)CC3)c(O)ccc12 | inactive
C=CCn1c(=O)c(C#N)cc2c(=O)n3ccccc3nc21 | inactive

SMILES | Potency
COc1c2c(c(OC)c3c1c(=O)c1ccccc1n3C)OCO2 | inactive
COc1cccc(CNc2nc(NCc3cccs3)nc3ccsc23)c1 | 39.8 µM (active)
C=CC[C@@H](CC(=O)N[C@@H](CO)Cc1ccccc1)C(=O)N[C@H](COC(=O)[C@@H](CC=C)CC(=O)OC(C)(C)C)Cc1c[nH]c2ccccc12 | 28.2 µM (active)
CCc1cccc(CC)c1N1C(=O)C2=C(SCCCS2)C1=O | inactive
CC(C)OCCCn1c(NN)nc2ccccc2c1=O | inactive
COCCNC(=O)c1c(N)n(-c2ccccc2)c2nc3ccccc3nc12 | inactive
Cc1c(C)n(Cc2ccccc2)c2ccc(C(=O)O)cc12 | inactive
NS(=O)(=O)c1ccc(S(=O)(=O)c2ccccc2)nc1 | inactive
Cc1noc(C)c1-c1nnc(-c2ccc(OC(F)(F)F)cc2)o1 | inactive
CC(NNC(=S)N1CCCCCC1)c1ccc2ccccc2n1 (configuration not stated) | 12.6 µM (active)
NC(=O)C1(N2CCCCC2)CCN(C(=O)c2cc(COc3c(F)cccc3F)on2)CC1 | inactive
Nc1c(C(=O)NCCN2CCOCC2)c2nc3ccccc3nc2n1CCc1ccccc1F | inactive
COc1ccc(C2CC(c3ccccc3F)=NN2c2ccc(S(N)(=O)=O)cc2)cc1 (configuration not stated) | inactive
COC(=O)Cc1cc(=O)oc2c(C)c(O)ccc12 | inactive
COC(=O)Cn1nnnc1-c1nc2cc(C)c(C)cc2nc1O | inactive
CC(NC(=O)OC(C)(C)C)C(=O)Oc1ccc2ccc(=O)oc2c1 (configuration not stated) | inactive
COc1cc(/C=C/C(=O)N2C(=O)c3cccc(N)c3C2=O)cc(OC)c1OC | inactive
COc1cc(C(=O)NN=C(S)Nc2ccc(S(N)(=O)=O)cc2)cc(OC)c1OC | inactive
O=C(CSc1nnc(NC(=O)c2ccccc2[N+](=O)[O-])s1)NC1CCCC1 | inactive
CN(Cc1ccc(OC(F)F)cc1)C(=O)C1CCN(S(=O)(=O)c2ccc3c(c2)OCCO3)CC1 | inactive
CCOc1ccc(CNCc2c(C(=O)O)n(Cc3ccc(C)cc3)c3cc(C)ccc23)cc1 | 25.1 µM (active)
COC(=O)c1c(NC(=O)c2ccc(S(=O)(=O)N(C)C3CCCCC3)cc2)sc2c1CCN(C)C2 | inactive
CCOC(=O)c1cc2c(=O)n3ccccc3nc2n(CC2CCCO2)/c1=N\C(=O)c1ccccc1OCC (configuration not stated) | inactive
CCn1cc2nc(SCc3cccc(OC)c3)n(Cc3ccc(Cl)cc3)c(=O)c2n1 | inactive
CCCn1nnc(NC(=S)NC(=O)c2ccccc2OC)n1 | inactive
CC(C)(C)c1ccc(OCC(=O)Nc2ccc3c4c(cccc24)C(=O)NC3=O)cc1 | inactive

SMILES | Potency
OC(CN1CCOCC1)(c1ccccc1)c1ccccn1 (configuration not stated) | inactive
CC(=O)/N=c1\c(C#N)cc2c(=O)n3cccc(C)c3nc2n1Cc1ccco1 | inactive
Cc1cccc(Nc2nc(NCc3ccco3)c3ccccc3n2)c1 | 25.1 µM (active)
Cc1nc(N2N=C3/C(=C/c4ccc(F)cc4)CCCC3C2c2ccc(F)cc2)sc1C(=O)N(C)C (configuration not stated) | inactive
O=C(CN1CCN(C(=O)c2c(F)cccc2F)CC1)Nc1ccccc1C(F)(F)F | inactive
CC(=O)Nc1cc(-c2ccc(N3CCN(C)CC3)cc2)cn2c(-c3ccc(F)cc3)cnc12 | 35.5 µM (active)
C[C@@H]1CN([C@H](C)CO)C(=O)Cc2cc(NS(=O)(=O)c3ccc(Cl)cc3)ccc2O[C@H]1CN(C)Cc1ccc(C(F)(F)F)cc1 | 25.1 µM (active)
CN1CCN(C2=C(Cl)C(=O)c3ccccc3C2=O)CC1 | 16.8 µM (active)
COc1ccc(C2CC(c3ccncc3)=NN2c2ccc(S(N)(=O)=O)cc2)cc1 (configuration not stated) | inactive
CCN(CC)C(=O)CSc1nc2ccccc2c(=O)n1CCC(=O)N1CCN(c2ccccc2)CC1 | inactive
CC(C)(C)N(CC#CCC(O)(c1ccccc1)c1ccccc1)CCO | inactive
O=C(CCCCC(=O)NN=Cc1ccc(Cl)cc1)NN=Cc1ccc(Cl)cc1 | 39.8 µM (active)
CC(C)C[C@@H](COCc1cccc(Cl)c1)N1CCN(C(=O)c2ccc(C(F)(F)F)cc2)CCC1=O | 22.4 µM (active)
COc1ccccc1/C=[N+](\[O-])C1SC(=S)N(C)C1(C)C (configuration not stated) | inactive
COc1ccccc1-c1nnc(Sc2nc([N+](=O)[O-])nn2C)o1 | 11.2 µM (active)
N=c1oc2cc(O)ccc2cc1C(=O)Nc1ccc(F)cc1 | inactive
CCC(=O)Nc1cccc(C2=NN(c3ccccc3)C(c3ccc(OC)cc3)C2)c1 (configuration not stated) | inactive
c1ccc(C2=NN(c3ccccc3)CC2)cc1 | inactive
CN(c1ccccc1)S(=O)(=O)c1ccc(Cl)c(C(=O)Nc2nn[nH]n2)c1 | inactive
N#C/C(=C\c1ccc(N2CCCCC2)o1)C(=O)Nc1cccc(Br)c1 | inactive
O=[N+]([O-])c1ccc(Sc2cccc[n+]2[O-])c2nonc12 | 6.7 µM (active)
COc1cccc(C2=CC(c3ccc(OC)c(OC)c3OC)n3ncnc3N2)c1 (configuration not stated) | inactive
COc1cccc(C(=O)NNS(=O)(=O)c2ccccc2)c1 | inactive
N=c1c(S(=O)(=O)c2ccc(Cl)cc2)cc2c(=O)n3ccccc3nc2n1Cc1ccco1 | inactive

Reference: ChEMBL document CHEMBL1201862, “PubChem BioAssay data set” (2004)
